This is an account of results in PubChem BioAssay (EPA / NIEHS).

Assay [1] addresses Androgen receptor (Homo sapiens) (UniProt P10275). As to the kind of experiment: ATG_AR_TRANS: Attagene TRANS-FACTORIAL HepG2 Assay for human Androgen Receptor (AR) (AID 2282973). The conditions noted are these: HepG2 Attagene TRANS-FACTORIAL AR reporter transcription. In outline: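 Chimeric nuclear receptor–Gal4 activity was assessed in human HepG2 hepatocytes after 24 h chemical dosing. Induced reporter mRNA was detected via labelled RT-PCR fragments on capillary electrophoresis, and gain of signal was analysed against DMSO.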

For assay [2], the target named is human Phosphatase and Tensin Homolog (PTEN), PTEN (gene 5728) (UniProt P60484). Nature of the assay: NVS_ENZ_hPTEN: NovaScreen (NVS) Enzymatic Assay for human Phosphatase and Tensin Homolog (PTEN) (AID 2283203). The essentials:
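Cell-free recombinant human PTEN with fluorescent substrate; product separated by electrophoretic mobility shift and read by fluorescence 1 h after dosing. Primary screen in duplicate at 25 uM, actives followed in concentration series versus DMSO.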

Assay [3] has as its target human Matrix Metalloproteinase-1 (MMP1), MMP1 (gene 4312) (UniProt P03956). As to the kind of experiment: NVS_ENZ_hMMP1: NovaScreen (NVS) Enzymatic Assay for human Matrix Metalloproteinase-1 (MMP1) (AID 2283181). In outline:
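Human MMP1 enzyme activity measured by fluorescence 1 h after dosing, cell-free, with a specific substrate. Screened in duplicate at 25 uM; hits (e.g. 30% inhibition) run in concentration-response up to 50 uM; loss of signal versus DMSO.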

In assay [4] the target is rat Monoamine Oxidase, MAO-B, Central (MAOBC), Maob (gene 25750) (UniProt P19643). As to the kind of experiment: NVS_ENZ_rMAOBC: NovaScreen (NVS) Enzymatic Assay for rat Monoamine Oxidase, MAO-B, Central (MAOBC) (AID 2283238). In outline: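 Compounds were first tested in duplicate at 25 uM against MAO-B from rat brain tissue; those passing the inhibition threshold were retested in concentration series up to 50 uM. Radiodetection by scintillation counting at 1.17 h, analysed against DMSO baseline.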
rat Monoamine Oxidase, MAO-B, Central (MAOBC), Maob (gene 25750), sequence (P19643 whole entry, looked up): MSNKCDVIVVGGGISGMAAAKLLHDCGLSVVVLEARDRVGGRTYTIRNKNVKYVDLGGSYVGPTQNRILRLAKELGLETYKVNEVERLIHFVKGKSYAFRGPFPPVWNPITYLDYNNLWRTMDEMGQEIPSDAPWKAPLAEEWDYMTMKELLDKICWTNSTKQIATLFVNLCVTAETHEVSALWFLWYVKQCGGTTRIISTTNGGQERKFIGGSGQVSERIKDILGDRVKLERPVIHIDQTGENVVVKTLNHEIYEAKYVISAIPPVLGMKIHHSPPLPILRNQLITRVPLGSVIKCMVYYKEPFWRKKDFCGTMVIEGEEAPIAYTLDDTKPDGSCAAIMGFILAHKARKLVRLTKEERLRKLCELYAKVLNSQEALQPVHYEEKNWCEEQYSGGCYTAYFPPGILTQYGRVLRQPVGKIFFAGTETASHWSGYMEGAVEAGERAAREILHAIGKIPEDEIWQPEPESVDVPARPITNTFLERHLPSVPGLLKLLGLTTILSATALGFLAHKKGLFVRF

In assay [5] the target is rat Monoamine Oxidase, MAO-B, Peripheral (MAOBP), Maob (gene 25750) (UniProt P19643). As to the kind of experiment: NVS_ENZ_rMAOBP: NovaScreen (NVS) Enzymatic Assay for rat Monoamine Oxidase, MAO-B, Peripheral (MAOBP) (AID 2283242).
rat Monoamine Oxidase, MAO-B, Peripheral (MAOBP), Maob (gene 25750), sequence (P19643 whole entry, looked up): as above
Assay [6] addresses rat Oxytocin Receptor (OXT), Oxtr (gene 25342) (UniProt P70536). As to the kind of experiment: NVS_GPCR_rOXT: NovaScreen (NVS) G Protein-Coupled Receptor Assay for rat Oxytocin Receptor (OXT) (AID 2283330). In outline: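 Radioligand displacement on rat uterine membranes, 1 h incubation, filter-based scintillation counting. Chemicals were screened in duplicate at 25 uM, and those passing threshold were retested in concentration-response up to 50 uM. Loss of binding was fitted versus DMSO.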

The test system of assay [7] is rat Monoamine Oxidase, MAO-A, Central (MAOAC), gene 29253. As to the kind of experiment: NVS_ENZ_rMAOAC: NovaScreen (NVS) Enzymatic Assay for rat Monoamine Oxidase, MAO-A, Central (MAOAC) (AID 2283243).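 Also: potency refers to inhibition seen as signal drop below DMSO baseline.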 In outline: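 Rat brain tissue extract served as the cell-free enzyme source; activity was measured by radiometric scintillation counting 1.5 hours after compound addition. Loss of signal relative to DMSO baseline indicated inhibition; primary screen at 25 uM in duplicate.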

Assay [8] deals with human Raf-1 Proto-Oncogene, serine/threonine Kinase (RAF1), RAF1 (gene 5894) (UniProt P04049). As to the kind of experiment: NVS_ENZ_hRAF1: NovaScreen (NVS) Enzymatic Assay for human Raf-1 Proto-Oncogene, serine/threonine Kinase (RAF1) (AID 2283216). In outline:
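Cell-free recombinant kinase with specific fluorescent substrate, product separated by electrophoretic mobility shift; read 1 h after dosing. Primary screen at 25 uM in duplicate; hits then run in concentration-response up to 50 uM, fitted as loss of signal versus DMSO.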

For assay [9], the target named is human p21 Activated Kinase 4 (PAK4), PAK4 (gene 10298) (UniProt O96013). Nature of the assay: NVS_ENZ_hPAK4: NovaScreen (NVS) Enzymatic Assay for human p21 Activated Kinase 4 (PAK4) (AID 2283189). In outline: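 Cell-free recombinant human PAK4 activity assay; fluorescent substrate and product separated by electrophoretic mobility shift, read 1 h after dosing. Initially tested in duplicate at 25 uM, relative to DMSO baseline.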
human p21 Activated Kinase 4 (PAK4), PAK4 (gene 10298), sequence (O96013 whole entry, looked up): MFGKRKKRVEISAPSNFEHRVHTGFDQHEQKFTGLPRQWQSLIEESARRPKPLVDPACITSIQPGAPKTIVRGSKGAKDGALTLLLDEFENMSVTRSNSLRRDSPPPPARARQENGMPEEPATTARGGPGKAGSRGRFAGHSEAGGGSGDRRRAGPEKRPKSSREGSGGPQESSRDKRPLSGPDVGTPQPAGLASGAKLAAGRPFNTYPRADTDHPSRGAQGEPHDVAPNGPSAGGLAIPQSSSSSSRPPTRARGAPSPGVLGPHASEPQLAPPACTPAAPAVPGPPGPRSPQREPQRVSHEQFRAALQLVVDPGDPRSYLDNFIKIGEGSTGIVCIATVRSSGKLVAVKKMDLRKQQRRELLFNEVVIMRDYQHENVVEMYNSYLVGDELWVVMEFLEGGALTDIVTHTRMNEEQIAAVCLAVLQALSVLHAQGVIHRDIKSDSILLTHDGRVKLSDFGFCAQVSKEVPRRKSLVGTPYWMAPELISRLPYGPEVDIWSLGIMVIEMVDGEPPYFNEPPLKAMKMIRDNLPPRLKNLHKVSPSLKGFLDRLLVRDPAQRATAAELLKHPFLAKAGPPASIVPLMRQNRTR

Assay [10] deals with human Protein Tyrosine Phosphatase Receptor Type C (PTPRC), PTPRC (gene 5788) (UniProt P08575). Nature of the assay: NVS_ENZ_hPTPRC: NovaScreen (NVS) Enzymatic Assay for human Protein Tyrosine Phosphatase Receptor Type C (PTPRC) (AID 2283212). The essentials: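 Yeast-extracted human PTPRC used in a cell-free colorimetric enzyme activity read-out, 1 h after dosing. Primary screen in duplicate at 25 uM; actives rerun in concentration-response up to 50 uM, DMSO as baseline.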
human Protein Tyrosine Phosphatase Receptor Type C (PTPRC), PTPRC (gene 5788), sequence (P08575 whole entry, looked up): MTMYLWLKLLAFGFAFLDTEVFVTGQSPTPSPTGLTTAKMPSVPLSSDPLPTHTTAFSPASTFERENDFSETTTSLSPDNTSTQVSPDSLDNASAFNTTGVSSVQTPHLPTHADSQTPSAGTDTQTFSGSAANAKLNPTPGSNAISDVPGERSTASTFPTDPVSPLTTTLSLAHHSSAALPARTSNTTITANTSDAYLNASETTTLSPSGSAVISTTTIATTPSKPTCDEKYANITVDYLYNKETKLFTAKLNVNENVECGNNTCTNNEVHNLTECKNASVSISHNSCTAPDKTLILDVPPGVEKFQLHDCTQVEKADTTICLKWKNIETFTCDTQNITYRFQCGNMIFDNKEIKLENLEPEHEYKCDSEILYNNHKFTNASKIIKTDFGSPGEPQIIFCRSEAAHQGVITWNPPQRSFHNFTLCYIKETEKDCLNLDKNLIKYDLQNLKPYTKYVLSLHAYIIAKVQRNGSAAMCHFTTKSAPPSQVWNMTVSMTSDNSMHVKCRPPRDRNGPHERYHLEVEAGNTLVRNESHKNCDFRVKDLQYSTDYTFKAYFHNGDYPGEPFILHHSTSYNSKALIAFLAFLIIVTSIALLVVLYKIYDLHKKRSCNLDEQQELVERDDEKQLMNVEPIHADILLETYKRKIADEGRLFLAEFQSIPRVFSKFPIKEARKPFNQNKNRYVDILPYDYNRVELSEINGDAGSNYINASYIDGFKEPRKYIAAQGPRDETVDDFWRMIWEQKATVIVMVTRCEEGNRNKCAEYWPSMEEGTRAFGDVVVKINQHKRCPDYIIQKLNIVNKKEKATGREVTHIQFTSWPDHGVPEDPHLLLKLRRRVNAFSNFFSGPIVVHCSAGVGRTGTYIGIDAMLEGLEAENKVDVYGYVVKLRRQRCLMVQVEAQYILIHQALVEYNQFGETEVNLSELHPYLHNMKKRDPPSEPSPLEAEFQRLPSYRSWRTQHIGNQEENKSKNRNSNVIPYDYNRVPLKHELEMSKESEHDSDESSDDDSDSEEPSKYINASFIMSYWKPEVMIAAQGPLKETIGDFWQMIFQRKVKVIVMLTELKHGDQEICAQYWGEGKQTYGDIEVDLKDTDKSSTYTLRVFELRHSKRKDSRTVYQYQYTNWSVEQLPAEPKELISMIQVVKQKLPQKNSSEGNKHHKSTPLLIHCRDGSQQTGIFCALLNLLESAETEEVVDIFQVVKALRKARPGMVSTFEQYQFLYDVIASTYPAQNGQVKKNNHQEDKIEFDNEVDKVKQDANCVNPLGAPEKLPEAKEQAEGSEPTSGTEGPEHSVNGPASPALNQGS

For assay [11], the system named is rat Monoamine Oxidase, MAO-A, Peripheral (MAOAP), gene 29253. Nature of the assay: NVS_ENZ_rMAOAP: NovaScreen (NVS) Enzymatic Assay for rat Monoamine Oxidase, MAO-A, Peripheral (MAOAP) (AID 2283237). The essentials: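 Rat liver mitochondrial membranes served as the MAO-A source, with enzyme activity measured by radiometric scintillation counting 1.17 hours after dosing. Loss of signal was fitted against DMSO; primary screen used 25 uM in duplicate, follow-up used concentration series.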

Assay [12] concerns the target Voltage-dependent N-type calcium channel subunit alpha-1B (Rattus norvegicus) (UniProt Q02294). As to the kind of experiment: NVS_IC_rCaChN: NovaScreen (NVS) Ion Channel Assay for rat Calcium Channel, Type N (CaChN) (AID 2283317).
Assay [13] can be described thus: Tanguay_ZF_120hpf_MUSC: Oregon State University Tanguay Lab 120 Hour Post-fertilization zebrafish Assay for Muscle Malformation (AID 2284401; active = hit-call score of the fitted dose curve at least 0.9, where 1 is the maximum; inactive = score below 0.9). The essentials:
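Dechorionated Tropical 5D wild-type zebrafish embryos exposed statically from 6 to 120 hpf at 28C, one per well, in 0.64% DMSO. Muscle malformation scored present/absent by brightfield microscopy at 120 hpf, fitted against DMSO.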

Assay [14] is described as follows: ATG_M_32_XSP2: Attagene TRANS-FACTORIAL Multi-Species (XSP2) HepG2 Assay for M19 Transcription Factor (Internal Marker) (AID 2283826). In outline: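 An internal background marker among multiplexed transfected reporters in HepG2 liver cells was measured 24 h after dosing. Androgen receptor stimulation came from 3 nM 6-alpha-fluorotestosterone and 1.5 nM norgestrel.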

Assay [15] concerns the target bovine Gamma-Aminobutyric Acid Type A Receptor BDZ, alpha 1 site (GABARa1), GABRA1 (gene 780973) (UniProt P08219). As to the kind of experiment: NVS_LGIC_bGABARa1: NovaScreen (NVS) Ligand-Gated Ion Channel Assay for bovine Gamma-Aminobutyric Acid Type A Receptor BDZ, alpha 1 site (GABARa1) (AID 2283321). In outline: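 Radioligand competition binding on bovine cortical membranes, 0.75 h, filter-based scintillation counting. Primary single concentration 25 uM in duplicate; actives rerun in concentration-response to 50 uM max. Loss of signal fitted versus DMSO.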

Results filed as inconclusive are left out. Active and inactive are the calls of the source. The calls were made as follows, unless noted: active = hit-call score of the fitted dose curve at least 0.9, where 1 is the maximum; inconclusive = response in the unintended direction; inactive = score below 0.9.

human Phosphatase and Tensin Homolog (PTEN), PTEN (gene 5728), sequence (P60484 whole entry, looked up): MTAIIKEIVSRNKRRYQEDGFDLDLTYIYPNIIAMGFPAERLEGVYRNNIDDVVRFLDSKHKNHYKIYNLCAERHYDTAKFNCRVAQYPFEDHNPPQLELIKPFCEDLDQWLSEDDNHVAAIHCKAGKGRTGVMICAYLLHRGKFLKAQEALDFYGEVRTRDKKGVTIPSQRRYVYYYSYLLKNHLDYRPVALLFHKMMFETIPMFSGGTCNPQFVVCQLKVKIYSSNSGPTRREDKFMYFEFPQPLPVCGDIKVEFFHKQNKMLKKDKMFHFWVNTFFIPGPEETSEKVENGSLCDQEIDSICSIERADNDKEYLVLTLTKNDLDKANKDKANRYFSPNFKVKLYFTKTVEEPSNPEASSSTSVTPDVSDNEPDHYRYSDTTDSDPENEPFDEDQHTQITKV
Androgen receptor (Homo sapiens), sequence (P10275 whole entry, looked up, the tested form may be a part): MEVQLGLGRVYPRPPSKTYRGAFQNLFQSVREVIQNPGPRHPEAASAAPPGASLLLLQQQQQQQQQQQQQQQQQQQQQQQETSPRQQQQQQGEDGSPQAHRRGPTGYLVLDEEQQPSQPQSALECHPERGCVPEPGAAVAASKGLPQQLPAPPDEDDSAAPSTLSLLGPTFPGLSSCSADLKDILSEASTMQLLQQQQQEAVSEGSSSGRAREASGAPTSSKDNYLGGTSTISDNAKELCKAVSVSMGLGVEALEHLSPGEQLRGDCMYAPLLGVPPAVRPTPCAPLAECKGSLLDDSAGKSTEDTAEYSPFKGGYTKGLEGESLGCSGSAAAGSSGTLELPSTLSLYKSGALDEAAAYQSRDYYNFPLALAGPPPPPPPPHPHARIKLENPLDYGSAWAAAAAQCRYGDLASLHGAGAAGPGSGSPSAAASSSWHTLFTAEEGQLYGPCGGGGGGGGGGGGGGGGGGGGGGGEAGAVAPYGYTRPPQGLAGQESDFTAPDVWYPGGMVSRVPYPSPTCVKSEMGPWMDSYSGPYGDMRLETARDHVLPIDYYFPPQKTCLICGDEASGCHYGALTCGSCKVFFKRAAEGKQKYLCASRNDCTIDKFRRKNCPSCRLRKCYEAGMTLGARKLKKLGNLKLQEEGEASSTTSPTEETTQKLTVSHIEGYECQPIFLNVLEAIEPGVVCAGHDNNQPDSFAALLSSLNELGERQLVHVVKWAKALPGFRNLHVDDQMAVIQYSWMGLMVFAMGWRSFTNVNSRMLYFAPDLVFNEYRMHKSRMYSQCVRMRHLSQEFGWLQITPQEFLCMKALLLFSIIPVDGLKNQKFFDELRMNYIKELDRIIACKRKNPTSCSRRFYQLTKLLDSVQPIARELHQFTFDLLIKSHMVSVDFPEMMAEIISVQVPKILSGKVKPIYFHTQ
human Matrix Metalloproteinase-1 (MMP1), MMP1 (gene 4312), sequence (P03956 whole entry, looked up): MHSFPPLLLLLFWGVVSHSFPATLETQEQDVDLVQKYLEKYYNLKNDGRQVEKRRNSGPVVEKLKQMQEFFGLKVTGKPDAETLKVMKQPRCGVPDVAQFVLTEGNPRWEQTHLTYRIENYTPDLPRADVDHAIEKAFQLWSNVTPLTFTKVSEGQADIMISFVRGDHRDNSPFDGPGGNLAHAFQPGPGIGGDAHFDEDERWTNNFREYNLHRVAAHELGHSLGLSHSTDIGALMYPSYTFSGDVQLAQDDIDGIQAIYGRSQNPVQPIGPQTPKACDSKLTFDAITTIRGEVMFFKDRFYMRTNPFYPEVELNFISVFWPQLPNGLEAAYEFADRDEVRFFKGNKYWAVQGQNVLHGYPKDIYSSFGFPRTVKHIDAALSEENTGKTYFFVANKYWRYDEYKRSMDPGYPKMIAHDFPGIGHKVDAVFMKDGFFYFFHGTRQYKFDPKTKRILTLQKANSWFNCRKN
rat Oxytocin Receptor (OXT), Oxtr (gene 25342), sequence (P70536 whole entry, looked up): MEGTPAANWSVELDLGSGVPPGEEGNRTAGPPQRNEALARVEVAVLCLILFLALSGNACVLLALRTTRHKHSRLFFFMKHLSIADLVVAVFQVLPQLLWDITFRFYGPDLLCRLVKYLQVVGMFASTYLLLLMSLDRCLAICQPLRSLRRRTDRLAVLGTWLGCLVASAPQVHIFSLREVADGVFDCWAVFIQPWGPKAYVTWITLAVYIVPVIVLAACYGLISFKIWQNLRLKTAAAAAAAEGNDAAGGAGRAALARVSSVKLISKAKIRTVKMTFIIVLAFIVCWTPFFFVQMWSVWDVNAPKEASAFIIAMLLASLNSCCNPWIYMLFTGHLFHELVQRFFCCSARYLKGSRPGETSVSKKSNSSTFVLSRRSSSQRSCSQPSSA

As usually defined, the AC50 is the concentration at which the activity in the assay is half-maximal. Regarding `CC/C=C\C/C=C\C/C=C\CCCCCCCC(=O)OC`, the result in [1] was inactive. In assay [2], the half-maximal activity concentration (AC50) is 9.64 µM (active).

`COc1ccc(S(=O)(=O)N2C(=O)[C@@](c3ccccc3OC)(N3C[C@H](O)C[C@H]3C(=O)N(C)C)c3cc(Cl)ccc32)c(OC)c1`: the result in [1], in assay [3], in assay [4] and in [5] was inactive. In [6], the AC50 was 0.0663 µM (active).

`O=C(NS(=O)(=O)/C=C/c1cccs1)c1ccc(F)cc1Br`: the outcome in assay [1], in assay [4] and in assay [5] was inactive.

As for `CCOc1ccc(NC(C)=O)cc1`, the molecule was classed as inactive in assay [1]. In [7], the AC50 was 21 µM (active).

`C#CC(O)C(CC)CCCC` (stereo not drawn): the molecule was classed as inactive in [1] and in assay [8].

With `O=Cc1ccccc1C=O`, the result in assay [1], in assay [9], in assay [11] and in [12] was inactive. Also, the AC50 in assay [10] was 17.7 µM (active).

On to `CCOC=C(C(=O)OCC)C(=O)OCC`, for which the result in assay [1] and in assay [2] was inactive.

For `O=C(O)Cc1ccccc1Nc1c(Cl)cccc1Cl`, the call in assay [1] and in assay [10] was inactive.

On to `C=CCCCCCCCCCCCC`, for which the molecule was called inactive in [1], in [3], in assay [9] and in assay [5].

Turning to `Clc1ccc2c(Cl)ccnc2c1`, the molecule was classed as inactive in assay [1]. Also, the half-maximal activity concentration (AC50) in [7] was 20.8 µM (active).

For the molecule `COCCC(=O)OC`, the molecule was called inactive in assay [1] and in [7].

For the molecule `CC1CCC(C(C)(C)O)CC1` (stereo not drawn), in assay [1], the call was inactive. The AC50 in assay [2] was 1.56 µM (active).

Take `CC=CC(=O)C1=C(C)C=CCC1(C)C`: the molecule was classed as inactive in [1] and in assay [2].

In the case of `O=[N+]([O-])c1ccc(CO)cc1`, the call in assay [1] and in assay [2] was inactive.

`NCCOCCOCCN`: the outcome in assay [1] and in assay [6] was inactive.

Consider `FC(F)(F)C(F)(F)C(F)(F)C(F)(F)C(F)(F)C(F)(F)C(F)(F)I`, for which the result in [1] and in [13] was inactive.

Take `Cc1c2ccccc2c(C)c2c1ccc1ccccc12`: the call in assay [1], in assay [7] and in assay [14] was inactive.

`OC(O)(C(F)C(O)(O)C(F)(F)F)C(F)(F)F`: the result in assay [1] and in assay [13] was inactive.

`CCSC(=O)N(CC(C)C)CC(C)C`: the molecule was called inactive in [1] and in assay [15].

As to `Clc1cccc(Cl)n1`, the molecule was called inactive in [1] and in assay [7].

Regarding `O=S(=O)(O)CCC(F)(F)C(F)(F)C(F)(F)C(F)(F)F`, the outcome in [1] and in [13] was inactive.

As to `C=CC(=O)OCCN(CC)CC`, the call in [1] and in [7] was inactive.

For `FC(F)=C(F)C(F)(F)C(F)(F)C(F)(F)C(F)(F)C(F)(F)C(F)(F)F`, the outcome in assay [1] and in [13] was inactive.

Take `NCC(F)(F)C(F)(F)C(F)(F)C(F)(F)F`: the molecule was called inactive in assay [1] and in assay [13].
